Consider five compounds from PubChem BioAssay (EPA / NIEHS).

Structures are written as SMILES. Results filed as inconclusive are left out. Activity calls are given as the source filed them. How the source made its calls, unless noted: active means hit-call score of the fitted dose curve at least 0.9, where 1 is the maximum; inconclusive means response in the unintended direction; inactive means score below 0.9.

A short description of test [1]: ATG_TAL_CIS: Attagene CIS-FACTORIAL HepG2 Assay for human TAL Basal Promoter (AID 2282966; active means hit-call score of the fitted dose curve at least 0.9, where 1 is the maximum; inactive means score below 0.9;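 further: background control endpoint measuring basal TAL promoter reporter mRNA not a specific factor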). Particulars: HepG2 Attagene cis-factorial TAL promoter reporter; actives raise or lower the signal. The gist of the method:
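Steps: transfect HepG2 with multiple reporter transcription units; dose 24 h; isolate RNA, reverse-transcribe, PCR-amplify, label with 6-FAM, digest with HpaI; resolve by capillary electrophoresis. Bidirectional fitting against DMSO baseline.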

Test [2] is described as follows: ATG_TGFb_CIS: Attagene CIS-FACTORIAL HepG2 Assay for human Transforming Growth Factor (TGF) (AID 2282967; active means hit-call score of the fitted dose curve at least 0.9, where 1 is the maximum; inactive means score below 0.9). Particulars: HepG2 Attagene CIS TGFb reporter, mRNA transcription; actives raise or lower the signal. The gist of the method:
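After a 24-hour incubation with compound, transfected HepG2 cells were lysed for RNA; reporter cDNA was amplified, fluorescently end-labeled and separated by CE. DMSO served as baseline for bidirectional fits.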

Test [3] is described as follows: ATG_VDRE_CIS: Attagene CIS-FACTORIAL HepG2 Assay for human Vitamin D Receptor Element (VDRE) (AID 2282968; active means hit-call score of the fitted dose curve at least 0.9, where 1 is the maximum; inactive means score below 0.9). Particulars: HepG2 VDRE cis-reporter transcription, actives raise or lower the signal. The gist of the method: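 Reporter mRNA induction, quantified by capillary electrophoresis of fluorescently labelled RT-PCR products, was read 24 h after dosing HepG2 cells carrying transiently transfected cis-regulated reporter units; gain or loss relative to DMSO.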

The target in test [4] is Estrogen receptor (Homo sapiens) (UniProt P03372). The test is described as follows: ATG_ERa_TRANS: Attagene TRANS-FACTORIAL HepG2 Assay for human Estrogen Receptor alpha (ERa) (AID 2282970). Particulars: HepG2 Attagene TRANS ERa GAL4 reporter, mRNA. The gist of the method: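 Multiplexed cell-based reporter format in HepG2: chimeric ERa-Gal4 protein drives GAL4-UAS reporter transcription. Fluorescent reporter mRNA quantified by capillary electrophoresis 24 hours after dosing; endpoint fitted as signal gain against DMSO.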

Test [5] has as its target Steroid hormone receptor ERR1 (Homo sapiens) (UniProt P11474). The test is described as follows: ATG_ERRa_TRANS: Attagene TRANS-FACTORIAL HepG2 Assay for human Estrogen-Related Receptor alpha (ERRa) (AID 2282971). Particulars: HepG2 Attagene TRANS reporter, ERRa transactivation. The gist of the method:
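Signal gain relative to DMSO for an ERRa-Gal4 chimeric receptor, read as reporter mRNA by RT-PCR/capillary electrophoresis. Human HepG2 liver cells, transient multiplex reporter transfection, 24 h chemical exposure.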

For test [6], the target named is X-box-binding protein 1 (Homo sapiens) (UniProt P17861). The test is described as follows: ATG_Xbp1_CIS: Attagene CIS-FACTORIAL HepG2 Assay for human X-box Binding Protein 1 (XBP1) (AID 2282972; active means hit-call score of the fitted dose curve at least 0.9, where 1 is the maximum; inactive means score below 0.9). The note with it: HepG2 XBP1 cis-element reporter, Attagene multiplex; actives raise or lower the signal. The gist of the method: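 Fluorescence-labelled cDNA fragments from reporter transcripts, separated by capillary electrophoresis, give the signal. Source: HepG2 cells transfected with promoter-driven reporter units, harvested 24 h post-dose. DMSO served as reference for bidirectional curve fitting.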

A short description of test [7]: ATG_GAL4_TRANS: Attagene TRANS-FACTORIAL HepG2 Assay for GAL4 (Internal Marker) (AID 2282976). Particulars: HepG2 Attagene TRANS GAL4 internal marker reporter. The gist of the method:
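Liver HepG2 line bearing multiplexed GAL4-UAS reporter constructs; 24 h chemical treatment. Transcripts were quantified as fluorescent fragments on capillary electrophoresis after RT-PCR and HpaI cut, with activity fitted upward from DMSO.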

Test [8] deals with Glucocorticoid receptor (Homo sapiens) (UniProt P04150). The test is described as follows: ATG_GR_TRANS: Attagene TRANS-FACTORIAL HepG2 Assay for human Glucocorticoid Receptor (GR) (AID 2282978).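 Further: activators score as hits since higher reporter transcript over DMSO is fitted.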 The note with it: HepG2 Attagene TRANS GR reporter, mRNA transcription. The gist of the method: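 HepG2 cells transiently transfected with GAL4-UAS reporter units and exogenous GR-Gal4 chimera, dosed 24 h. Reporter mRNA by RT-PCR, FAM labeling, HpaI digest and capillary electrophoresis; gain-of-signal fit versus DMSO.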

Test [9] has as its target Bile acid receptor (Homo sapiens) (UniProt Q96RI1). As to the kind of experiment: ATG_FXR_TRANS: Attagene TRANS-FACTORIAL HepG2 Assay for Farnesoid X Receptor (FXR) (AID 2282979).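 Further: hits raise reporter mRNA above DMSO so AC50 marks FXR activation.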 The note with it: HepG2 Attagene TRANS FXR-GAL4 reporter transcription. The gist of the method: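 After 24 h chemical treatment of transfected HepG2 cells, GAL4-UAS reporter transcripts driven by an exogenous FXR-GAL4 fusion were measured by RT-PCR and capillary electrophoresis. Increases over DMSO were fitted.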

Test [10] concerns the target Oxysterols receptor LXR-beta (Homo sapiens) (UniProt P55055). As to the kind of experiment: ATG_LXRb_TRANS: Attagene TRANS-FACTORIAL HepG2 Assay for human Liver X Receptor beta (LXRb) (AID 2282981). The note with it: HepG2 Attagene TRANS GAL4-LXRb reporter, mRNA. The gist of the method:
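Transient transfection HepG2 (multiplexed RTUs, GAL4-UAS); NR-Gal4 chimera; 24 h exposure; RNA → RT-PCR → 6-FAM primer extension → HpaI → CE; increase vs DMSO.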

Test [11] addresses Hepatocyte nuclear factor 4-alpha (Homo sapiens) (UniProt P41235). The test is described as follows: ATG_HNF4a_TRANS: Attagene TRANS-FACTORIAL HepG2 Assay for human Hepatocyte Nuclear Factor 4 alpha (HNF4a) (AID 2282982). Particulars: HepG2 HNF4a transactivation reporter, mRNA readout. The gist of the method:
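Readout is fluorescent reporter-transcript fragments resolved by capillary electrophoresis after RT-PCR from HepG2 cells dosed for 24 h. Cells carried transfected GAL4-UAS reporter constructs measuring exogenous NR-GAL4 chimera activity; DMSO served as baseline.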

A short description of test [12]: ATG_M_06_TRANS: Attagene TRANS-FACTORIAL HepG2 Assay for M06 Transcription Factor (Internal Marker) (AID 2282983).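 Further: reporter transcript level by RT-PCR then capillary electrophoresis fluorescence.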 Particulars: HepG2 Attagene TRANS M06 internal marker reporter. The gist of the method: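 Internal-marker background readout from a multiplexed TRANS reporter system in HepG2; 24 h dosing; mRNA induction quantified by RT-PCR plus capillary electrophoresis fluorescence; DMSO as negative control and baseline.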

The nature of test [13]: ATG_M_32_TRANS: Attagene TRANS-FACTORIAL HepG2 Assay for M32 Transcription Factor (Internal Marker) (AID 2282984).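 Further: transcript level of a background control reporter unit measured by RT-PCR and capillary electrophoresis.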 The note with it: HepG2 Attagene TRANS M32 internal marker reporter. The gist of the method: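 Measures reporter mRNA induction in human HepG2 liver cells after 24 h chemical treatment. Transcripts from transiently transfected GAL4-UAS reporter units are amplified, fluorescently labelled and sized by capillary electrophoresis; gain of signal relative to DMSO.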

The target of test [14] is Transcriptional activator Myb (Homo sapiens) (UniProt P10242). As to the kind of experiment: ATG_Myb_CIS: Attagene CIS-FACTORIAL HepG2 Assay for human Myeloblastosis (Myb) Proto-Oncogene Transcription Factor (AID 2282986; active means hit-call score of the fitted dose curve at least 0.9, where 1 is the maximum; inactive means score below 0.9). The note with it: HepG2 Attagene CIS-FACTORIAL Myb reporter transcription; actives raise or lower the signal. The gist of the method: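 Transiently transfected HepG2 cells carrying a multiplexed cis-promoter reporter set report endogenous Myb activity after 24 h compound exposure. Reporter mRNA is read by RT-PCR with capillary electrophoresis of fluorescent products, fitted bidirectionally against DMSO.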

Test [15] concerns the target Nuclear respiratory factor 1 (Homo sapiens) (UniProt Q16656). The test is described as follows: ATG_NRF1_CIS: Attagene CIS-FACTORIAL HepG2 Assay for human Nuclear Respiratory Factor 1 (NRF1) Orphan Gene (AID 2282987; active means hit-call score of the fitted dose curve at least 0.9, where 1 is the maximum; inactive means score below 0.9). Particulars: HepG2 NRF1 cis-element reporter, Attagene multiplex; actives raise or lower the signal. The gist of the method: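 HepG2 cells transiently transfected with multiple cis-regulated reporter units, exposed 24 h. Reporter mRNAs measured by RT-PCR, fluorescent labelling, HpaI digestion and capillary electrophoresis; bidirectional fitting against DMSO.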

Test [16] deals with Nuclear receptor subfamily 1 group I member 3 (Homo sapiens) (UniProt Q14994). As to the kind of experiment: ATG_CAR_TRANS: Attagene TRANS-FACTORIAL HepG2 Assay for human Constitutive Androstane Receptor (CAR) (AID 2282969).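 Further: activators raise reporter mRNA above DMSO so AC50 marks induction.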 The note with it: HepG2 Attagene TRANS-FACTORIAL CAR reporter. The gist of the method:
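Readout is reporter mRNA induction, quantified by fluorescent primer extension and capillary electrophoresis after RT-PCR. Cells were HepG2 transiently carrying chimeric NR-Gal4 constructs with GAL4-UAS reporters, treated for 24 h; activity scored upward from DMSO.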

Test [17] in a line: ATG_M_19_TRANS: Attagene TRANS-FACTORIAL HepG2 Assay for M19 Transcription Factor (Internal Marker) (AID 2282974). The note with it: HepG2 Attagene TRANS-FACTORIAL M19 internal marker reporter. The gist of the method:
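HepG2 transiently transfected with GAL4-UAS multiplex reporter constructs, exposed 24 h; reporter RNA quantified by RT-PCR, 6-FAM labeling, HpaI digestion and capillary electrophoresis; internal background marker fitted upward versus DMSO.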

The target in test [18] is Oxysterols receptor LXR-alpha (Homo sapiens) (UniProt Q13133). The test is described as follows: ATG_LXRa_TRANS: Attagene TRANS-FACTORIAL HepG2 Assay for human Liver X Receptor alpha (LXRa) (AID 2282980). The note with it: HepG2 Attagene TRANS reporter, LXRa transactivation. The gist of the method: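 In this multiplexed TRANS system, compounds act on HepG2 cells carrying GAL4-UAS reporter units and a receptor-GAL4 fusion for 24 h. Induced reporter RNA is amplified, fluorescently labelled and sized by capillary electrophoresis, with DMSO as baseline.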

Test [19] addresses Nuclear receptor subfamily 4 group A member 2 (Homo sapiens) (UniProt P43354). The test is described as follows: ATG_NURR1_TRANS: Attagene TRANS-FACTORIAL HepG2 Assay for human Nuclear Receptor Related Protein 1 (NURR1) (AID 2282985). Particulars: HepG2 Attagene TRANS reporter, mRNA readout. The gist of the method:
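Transient transfection of HepG2, human liver cells, with multiple GAL4-UAS reporter transcription units. Cells dosed 24 h, RNA isolated, reverse-transcribed, PCR-amplified, FAM-labelled, HpaI-digested, sized by capillary electrophoresis. DMSO served as negative control.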

Sequence of Estrogen receptor (Homo sapiens) (P03372 whole entry, looked up, the tested form may be a part): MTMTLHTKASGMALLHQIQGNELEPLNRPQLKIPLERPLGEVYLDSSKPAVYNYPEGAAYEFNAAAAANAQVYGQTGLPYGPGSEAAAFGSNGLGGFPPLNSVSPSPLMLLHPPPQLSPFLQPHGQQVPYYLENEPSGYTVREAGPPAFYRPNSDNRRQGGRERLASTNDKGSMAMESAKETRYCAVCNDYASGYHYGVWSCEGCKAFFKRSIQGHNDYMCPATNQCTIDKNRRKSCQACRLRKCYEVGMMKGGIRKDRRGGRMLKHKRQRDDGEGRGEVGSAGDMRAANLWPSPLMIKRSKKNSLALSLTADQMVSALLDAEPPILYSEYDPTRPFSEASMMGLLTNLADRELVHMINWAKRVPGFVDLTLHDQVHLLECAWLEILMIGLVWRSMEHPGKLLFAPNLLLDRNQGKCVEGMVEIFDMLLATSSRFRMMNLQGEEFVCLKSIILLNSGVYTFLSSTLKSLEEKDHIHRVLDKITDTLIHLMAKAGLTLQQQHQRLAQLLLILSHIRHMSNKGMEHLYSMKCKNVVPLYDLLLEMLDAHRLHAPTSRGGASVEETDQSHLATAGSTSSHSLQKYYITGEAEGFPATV
Sequence of Nuclear receptor subfamily 4 group A member 2 (Homo sapiens) (P43354 whole entry, looked up, the tested form may be a part): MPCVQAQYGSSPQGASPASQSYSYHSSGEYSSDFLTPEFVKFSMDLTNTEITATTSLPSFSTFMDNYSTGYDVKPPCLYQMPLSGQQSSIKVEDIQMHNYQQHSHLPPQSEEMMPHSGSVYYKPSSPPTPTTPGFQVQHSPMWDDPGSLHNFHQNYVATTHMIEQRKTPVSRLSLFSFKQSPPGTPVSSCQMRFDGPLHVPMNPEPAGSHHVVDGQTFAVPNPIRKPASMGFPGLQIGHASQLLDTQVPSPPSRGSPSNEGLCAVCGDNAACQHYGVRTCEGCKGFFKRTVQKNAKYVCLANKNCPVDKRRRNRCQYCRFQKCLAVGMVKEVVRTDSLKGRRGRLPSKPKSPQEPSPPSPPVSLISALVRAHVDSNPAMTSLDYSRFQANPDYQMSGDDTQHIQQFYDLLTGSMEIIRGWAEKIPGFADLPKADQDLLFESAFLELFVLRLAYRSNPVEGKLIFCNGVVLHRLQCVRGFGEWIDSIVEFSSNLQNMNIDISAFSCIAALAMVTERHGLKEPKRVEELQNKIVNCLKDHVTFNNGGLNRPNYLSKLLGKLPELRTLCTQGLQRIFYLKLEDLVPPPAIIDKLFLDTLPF
Sequence of Nuclear respiratory factor 1 (Homo sapiens) (Q16656 whole entry, looked up): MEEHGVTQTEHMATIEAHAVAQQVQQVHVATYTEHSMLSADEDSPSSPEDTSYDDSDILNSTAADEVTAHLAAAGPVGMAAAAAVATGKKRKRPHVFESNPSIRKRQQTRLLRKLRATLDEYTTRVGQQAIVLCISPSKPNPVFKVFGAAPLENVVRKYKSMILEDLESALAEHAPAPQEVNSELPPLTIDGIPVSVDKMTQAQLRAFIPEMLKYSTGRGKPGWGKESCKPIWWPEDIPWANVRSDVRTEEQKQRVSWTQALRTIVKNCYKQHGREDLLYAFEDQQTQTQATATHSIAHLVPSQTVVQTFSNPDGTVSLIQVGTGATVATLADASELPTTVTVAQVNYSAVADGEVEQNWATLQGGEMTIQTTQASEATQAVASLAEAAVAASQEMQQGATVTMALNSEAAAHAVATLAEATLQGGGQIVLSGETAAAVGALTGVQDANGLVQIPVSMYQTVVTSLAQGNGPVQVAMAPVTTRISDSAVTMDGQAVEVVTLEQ
Sequence of X-box-binding protein 1 (Homo sapiens) (P17861 whole entry, looked up, the tested form may be a part): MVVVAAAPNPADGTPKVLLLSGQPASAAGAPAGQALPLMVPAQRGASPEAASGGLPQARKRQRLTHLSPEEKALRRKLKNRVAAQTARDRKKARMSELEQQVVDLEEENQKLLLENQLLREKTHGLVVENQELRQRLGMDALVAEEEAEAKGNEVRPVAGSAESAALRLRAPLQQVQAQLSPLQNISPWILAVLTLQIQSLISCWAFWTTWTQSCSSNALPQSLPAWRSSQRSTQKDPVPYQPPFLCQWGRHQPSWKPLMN
Sequence of Oxysterols receptor LXR-beta (Homo sapiens) (P55055 whole entry, looked up, the tested form may be a part): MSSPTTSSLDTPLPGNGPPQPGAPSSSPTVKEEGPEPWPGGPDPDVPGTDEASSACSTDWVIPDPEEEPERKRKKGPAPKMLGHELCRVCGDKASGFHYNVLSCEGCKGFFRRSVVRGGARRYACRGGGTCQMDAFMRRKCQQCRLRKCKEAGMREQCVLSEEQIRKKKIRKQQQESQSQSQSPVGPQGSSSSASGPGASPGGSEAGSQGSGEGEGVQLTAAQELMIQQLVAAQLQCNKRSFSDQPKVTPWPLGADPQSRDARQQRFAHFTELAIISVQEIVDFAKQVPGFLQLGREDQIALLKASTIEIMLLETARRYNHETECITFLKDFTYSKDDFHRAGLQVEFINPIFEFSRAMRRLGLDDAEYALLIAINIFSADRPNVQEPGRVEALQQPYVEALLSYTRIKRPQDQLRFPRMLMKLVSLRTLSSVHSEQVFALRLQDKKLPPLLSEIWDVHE
Sequence of Bile acid receptor (Homo sapiens) (Q96RI1 whole entry, looked up, the tested form may be a part): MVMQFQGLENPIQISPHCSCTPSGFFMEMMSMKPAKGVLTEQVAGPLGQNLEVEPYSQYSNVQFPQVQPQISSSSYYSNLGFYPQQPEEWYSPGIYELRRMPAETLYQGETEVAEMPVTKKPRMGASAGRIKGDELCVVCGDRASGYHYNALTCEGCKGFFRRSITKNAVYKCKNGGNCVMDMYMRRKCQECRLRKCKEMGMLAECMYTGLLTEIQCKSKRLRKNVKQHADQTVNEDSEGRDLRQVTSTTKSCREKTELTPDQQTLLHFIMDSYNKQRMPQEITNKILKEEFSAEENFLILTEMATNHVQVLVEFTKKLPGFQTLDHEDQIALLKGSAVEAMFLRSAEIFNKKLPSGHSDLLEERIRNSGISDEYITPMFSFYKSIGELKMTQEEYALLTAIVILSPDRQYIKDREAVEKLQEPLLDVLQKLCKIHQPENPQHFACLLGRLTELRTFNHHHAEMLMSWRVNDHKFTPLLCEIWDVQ
Sequence of Oxysterols receptor LXR-alpha (Homo sapiens) (Q13133 whole entry, looked up, the tested form may be a part): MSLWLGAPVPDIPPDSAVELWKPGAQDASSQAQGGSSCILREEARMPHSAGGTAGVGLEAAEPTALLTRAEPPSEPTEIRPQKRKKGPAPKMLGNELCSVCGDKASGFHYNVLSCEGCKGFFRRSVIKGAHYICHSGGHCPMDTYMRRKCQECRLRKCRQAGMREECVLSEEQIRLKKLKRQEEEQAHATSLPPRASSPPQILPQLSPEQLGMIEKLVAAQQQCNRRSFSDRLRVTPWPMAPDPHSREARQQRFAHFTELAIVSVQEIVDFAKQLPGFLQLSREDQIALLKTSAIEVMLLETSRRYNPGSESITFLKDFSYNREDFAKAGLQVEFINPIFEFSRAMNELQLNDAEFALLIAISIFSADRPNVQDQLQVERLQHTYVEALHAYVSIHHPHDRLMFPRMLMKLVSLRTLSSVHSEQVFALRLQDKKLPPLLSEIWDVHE
Sequence of Transcriptional activator Myb (Homo sapiens) (P10242 whole entry, looked up): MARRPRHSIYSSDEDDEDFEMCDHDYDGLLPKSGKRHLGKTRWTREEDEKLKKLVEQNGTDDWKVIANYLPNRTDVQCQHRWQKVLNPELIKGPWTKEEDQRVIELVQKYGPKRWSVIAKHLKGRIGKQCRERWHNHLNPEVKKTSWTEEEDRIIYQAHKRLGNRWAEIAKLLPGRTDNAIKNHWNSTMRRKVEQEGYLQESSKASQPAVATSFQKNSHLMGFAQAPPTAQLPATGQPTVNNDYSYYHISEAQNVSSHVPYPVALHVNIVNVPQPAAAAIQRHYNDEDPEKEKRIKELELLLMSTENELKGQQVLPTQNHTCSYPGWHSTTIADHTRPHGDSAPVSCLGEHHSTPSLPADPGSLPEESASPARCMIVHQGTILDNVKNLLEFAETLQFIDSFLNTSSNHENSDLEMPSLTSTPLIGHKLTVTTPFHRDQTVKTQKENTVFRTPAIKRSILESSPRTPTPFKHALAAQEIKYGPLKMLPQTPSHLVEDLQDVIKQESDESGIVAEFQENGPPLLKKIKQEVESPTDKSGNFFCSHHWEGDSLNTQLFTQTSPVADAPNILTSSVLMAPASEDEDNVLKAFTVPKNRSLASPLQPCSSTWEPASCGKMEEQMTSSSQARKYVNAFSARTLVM
Sequence of Steroid hormone receptor ERR1 (Homo sapiens) (P11474 whole entry, looked up, the tested form may be a part): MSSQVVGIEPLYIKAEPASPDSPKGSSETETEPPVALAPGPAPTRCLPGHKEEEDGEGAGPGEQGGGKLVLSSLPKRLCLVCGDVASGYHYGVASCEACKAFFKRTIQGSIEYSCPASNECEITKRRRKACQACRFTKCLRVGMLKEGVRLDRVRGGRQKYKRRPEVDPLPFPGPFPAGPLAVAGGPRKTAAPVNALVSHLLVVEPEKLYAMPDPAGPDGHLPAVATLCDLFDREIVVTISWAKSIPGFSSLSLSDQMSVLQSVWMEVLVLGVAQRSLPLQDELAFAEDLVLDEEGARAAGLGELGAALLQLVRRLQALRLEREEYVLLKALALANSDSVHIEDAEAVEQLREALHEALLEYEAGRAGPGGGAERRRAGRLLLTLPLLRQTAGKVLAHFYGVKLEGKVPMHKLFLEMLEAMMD
Sequence of Nuclear receptor subfamily 1 group I member 3 (Homo sapiens) (Q14994 whole entry, looked up, the tested form may be a part): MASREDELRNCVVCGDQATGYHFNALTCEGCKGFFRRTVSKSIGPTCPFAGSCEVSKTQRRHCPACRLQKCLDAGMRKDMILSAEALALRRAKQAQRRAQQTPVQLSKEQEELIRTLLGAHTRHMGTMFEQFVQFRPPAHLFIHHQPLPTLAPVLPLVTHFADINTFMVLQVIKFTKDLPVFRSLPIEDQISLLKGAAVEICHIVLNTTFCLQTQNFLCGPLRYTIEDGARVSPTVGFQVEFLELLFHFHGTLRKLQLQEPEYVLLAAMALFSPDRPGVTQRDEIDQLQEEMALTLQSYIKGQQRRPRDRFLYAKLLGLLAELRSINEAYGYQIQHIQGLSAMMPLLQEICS

For `O=C(O)C[C@H](O)C[C@H](O)/C=C/c1c(C2CC2)nc2ccccc2c1-c1ccc(F)cc1`, the result in test [1], in test [2], in test [3], in [4], in test [5] and in [6] was inactive. The compound was classed as inactive in [7], in [8], in [9], in [10], in test [11] and in test [12]. Moreover, the compound was called inactive in [13], in [14] and in test [15].

Take `Cc1ccc(O)c(C(C)(C)C)c1`: the AC50 in test [1] is 181 µM (active); in [3], 100 µM (active); in test [6] it was 142 µM (active). The outcome in test [2], in test [16], in [17], in test [18], in test [10] and in [13] was inactive. Further, in [15], the outcome was inactive.

Turning to `CCCCCCOC(=O)CC`, the call in [1], in test [2], in test [3], in test [4], in test [5] and in test [6] was inactive. The call in test [17], in test [18], in [10], in test [13], in [19] and in [14] was inactive. In addition, in test [15], the call was inactive.

For `CC(CCO)CCc1ccccc1` (stereo not given), the call in test [1], in test [2], in test [3], in [6], in test [17] and in test [8] was inactive. Also, the call in test [9], in [18], in test [12], in test [13], in test [19] and in test [14] was inactive. For the same compound, in test [4], the AC50 was 25.2 µM (active).

Take `Cc1c(N(C)C)c(=O)n(-c2ccccc2)n1C`: the compound was classed as inactive in test [1], in [2], in test [3], in [16], in [6] and in test [7]. Besides, the compound was called inactive in test [9], in [18], in [10], in [12], in [13] and in test [19]. The result in test [14] and in [15] was inactive.
